T cruzi growth-1: T. cruzi proliferation inhibition. 77,000 compounds, 5.9% hits. T. cruzi beta-gal in NIH3T3, GalScreen luminescence, 90 h. inhibition, % at 8.34 µM;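 active means mean inhibition above about 93%, with at least 55% of replicates each passing it, limit read from the data, passing the limit was not always enough; inconclusive means only one of those two conditions holds; inactive means neither condition holds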
C diff HTS: C. difficile growth inhibition; Clostridium difficile clinical isolate growth, OD600, 24 h; hits give low values; AID 1259249; 86,000 compounds, 0.25% hits; growth activity, negative = inhibition, % at 16 µg/mL (by protocol);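 active means mean growth activity at or below -80% and every replicate also at or below -80%; inconclusive means mean at or below -80% but some replicate above -80%; inactive means mean growth activity above -80%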;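 further: 0% = DMSO wells and -100% = levofloxacin 16 µg/mL wells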
Pf Dd2 inh: P. falciparum Dd2 growth inhibition. SYBR Green, 72 h; hits give low values. activity change, % at 10 µM. 94,000 compounds, 2.3% hits. AID 1159554; in the data active means activity change below about -80%; inconclusive means no clear call, values can overlap the other calls
T cruzi growth-2: blocks T. cruzi growth in NIH3T3 host cells | shares compounds with T cruzi growth-1 | T. cruzi beta-gal in NIH3T3, GalScreen luminescence, 90 h | inhibition, % at 8.35 µM | 5,600 compounds, 72% hits | AID 651739;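 active means mean replicate inhibition above about 95% and at least 55% of replicates individually reaching it, limit read from the data; inconclusive means only one of the two criteria is met; inactive means neither criterion is met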
T cruzi growth-3: inhibitors of T. cruzi proliferation; shares compounds with T cruzi growth-1; T. cruzi beta-gal in NIH3T3, GalScreen luminescence, 90 h; inhibition, % at 2.09 µM; 5,600 compounds, 21% hits;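 active means mean inhibition above about 95%, with at least 55% of replicates also reaching it, limit read from the data; inconclusive means meets just one of the two conditions; inactive means meets neither condition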;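 further: plate controls were neutral control median for no effect and positive control median for full effect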
NIH3T3 tox: kills mouse NIH/3T3 fibroblasts | shares compounds with T cruzi growth-1 | NIH/3T3 viability, CellTiter-Glo ATP luminescence, 90 h | cytotoxicity (signal decrease), % at 8.35 µM | 5,600 compounds, 14% hits | AID 651742;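 active means mean signal decrease across replicates above about 35% based on untreated-well scatter, with enough replicates individually passing, limit read from the data; inconclusive means no rule stated though some were filed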;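 further: 0% = median of neutral control wells and 100% = median of positive control wells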
NIH3T3 tox 2: kills mouse NIH/3T3 fibroblasts | 5,600 compounds, 56% hits | shares compounds with T cruzi growth-1 | NIH/3T3 viability, CellTiter-Glo ATP luminescence, 90 h | inhibition, % at 24.9 µM;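 active means mean loss of cell viability signal at or above a set limit, and enough replicates individually reaching it; inconclusive means meets only the mean limit or only the replicate share; inactive means meets neither condition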;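 further: 0% = median of neutral control wells and 100% = median of positive control wells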
Starred values were filed as active, the others as inactive; u = inconclusive; x = not tested or not shown; ! = not active in a repeat. In the library only some 6.8% were active in any assay of this set; here they are far more common.

SMILES | T cruzi growth-1 | C diff HTS | Pf Dd2 inh | T cruzi growth-2 | T cruzi growth-3 | NIH3T3 tox | NIH3T3 tox 2
COc1ccccc1NC(=O)N1CCCCN2[C@@H](CO)[C@@H](c3ccc(C#CC4CCCC4)cc3)[C@@H]2C1 | -3 | 58 | -64 | x | x | x | x
CNC[C@H]1Oc2cc(C#Cc3ccccn3)ccc2S(=O)(=O)N([C@@H](C)CO)C[C@@H]1C | 101* | 7 | -41 | 111* | 93 | 4 | 4
COc1ccc(C#Cc2ccc3c(c2)[C@H]2[C@H](CCN2C(=O)c2ccncc2)[C@@H](CO)N3)cc1 | x | 8 | -60 | x | x | x | x
COc1ccc2c3c([nH]c2c1)[C@H](CO)N(Cc1ccccc1)CC31CN(C(=O)c2cccnc2)C1 | x | 7 | -61 | x | x | x | x
O=C(c1cccnc1)N1CCCCN2[C@H](C1)[C@H](c1ccc(C#Cc3ccccn3)cc1)[C@@H]2CO | 70 | -2 | 16 | x | x | x | x
COc1ccc(S(=O)(=O)Nc2cccc3c2O[C@@H](CN(C)S(=O)(=O)c2ccc(Cl)cc2)[C@H](C)CN([C@@H](C)CO)C3=O)cc1 | 26 | 3 | -9 | x | x | x | x
COc1cccc(S(=O)(=O)N(C)C[C@@H]2Oc3ncc(C#CCN(C)C)cc3C(=O)N([C@H](C)CO)C[C@H]2C)c1 | 96*! | 1 | -2 | u | 84 | 13 | 17
C[C@H]1CN([C@@H](C)CO)C(=O)c2cc(-c3cccnc3)cnc2O[C@H]1CN(C)C(=O)Cc1cccnc1 | 29 | 0 | 21 | x | x | x | x
CC(C)C#Cc1ccc([C@H]2[C@@H](CO)N3CCCCN(S(=O)(=O)Cc4ccccc4)C[C@@H]23)cc1 | 109* | -8 | 5 | 108* | 65 | 27 | 12
CC(C)CC#Cc1ccc2c(c1)O[C@@H](CN(C)Cc1ccc3c(c1)OCO3)[C@H](C)CN([C@H](C)CO)S2(=O)=O | 61 | 26 | -73 | x | x | x | x
O=C(NC1CCC1)[C@@H]1[C@@H](CO)[C@@H]2Cn3c(ccc(-c4ccncc4)c3=O)[C@H]1N2CC1CC1 | -2 | -2 | 9 | x | x | x | x
COc1ccc(S(=O)(=O)N(C)C[C@@H]2OCCCC[C@@H](C)Oc3ccc(NC(=O)Cc4ccccc4)cc3C(=O)N([C@@H](C)CO)C[C@H]2C)cc1 | 90 | 7 | -61 | x | x | x | x
CCC(=O)N1CCCCN2[C@H](CO)[C@H](c3ccc(C#Cc4ccccc4F)cc3)[C@@H]2C1 | 120* | -17 | -13 | 99* | 88 | 69* | 58*
COc1ccccc1CNC(=O)C[C@H]1CC[C@@H]2[C@H](COC[C@H](O)CN2Cc2cccc(-c3ccncc3)c2)O1 | 121* | -5 | x | 102* | 94 | 24 | 25*
CC(C)C#Cc1ccc2c(c1)O[C@@H](CN(C)C(=O)c1ccccc1)[C@@H](C)CN([C@H](C)CO)S2(=O)=O | 69 | 13 | -52 | x | x | x | x
O=S(=O)(c1ccccc1F)N1CC[C@H]2[C@H](CO)Nc3ccc(-c4ccc(F)cc4)cc3[C@H]21 | 90 | 4 | 4 | x | x | x | x
C[C@H]1CCCCO[C@@H](CN(C)C(=O)Nc2ccc(C(F)(F)F)cc2)[C@@H](C)CN([C@@H](C)CO)C(=O)c2cc(NC(=O)Cc3ccccc3)ccc2O1 | u | 3 | -63 | 107* | 111* | 11 | 24*
C[C@H]1CN([C@@H](C)CO)C(=O)c2cc(C#CC3CCCCC3)cnc2O[C@H]1CN(C)C(=O)c1ccncc1 | -94 | 2 | -19 | x | x | x | x
C[C@H](CO)N1C[C@H](C)[C@H](CN(C)C(=O)CC2CC2)Oc2cc(C#CCC3CCCC3)ccc2S1(=O)=O | 121* | 4 | -66 | 99* | 63 | 2 | 104*
CCCN(C)C[C@@H]1Oc2ncc(C#CCC(C)C)cc2C(=O)N([C@@H](C)CO)C[C@H]1C | x | 10 | -5 | x | x | x | x
O=C(C[C@H]1CC[C@@H]2[C@H](COC[C@@H](O)CN2S(=O)(=O)c2ccc(F)cc2)O1)NCc1ccc(Cl)c(Cl)c1 | -15 | -1 | -16 | x | x | x | x
COc1ccc(C#Cc2cnc3c(c2)C(=O)N([C@@H](C)CO)C[C@H](C)[C@@H](CN(C)C)O3)cc1 | 49 | -4 | -42 | x | x | x | x
CN(C)c1ccc2c(c1)[C@H]1C[C@H](CC(=O)NCCN3CCCCC3)O[C@H](CO)[C@H]1O2 | -8 | -3 | 14 | x | x | x | x
O=C(c1ccccn1)N1CC2(C1)[C@@H](c1ccccc1)[C@H](CO)N2C(=O)C1CCC1 | x | 2 | -22 | x | x | x | x
COc1ccc(-c2ccc3c(c2)[C@@H]2[C@@H](CCN2S(=O)(=O)C2=NC(C)C=N2)[C@H](CO)N3C)cc1 (stereo partly drawn) | 93 | 11 | -13 | x | x | x | x
SMILES | T cruzi growth-1 | C diff HTS | Pf Dd2 inh | T cruzi growth-2 | T cruzi growth-3 | NIH3T3 tox | NIH3T3 tox 2
OC[C@H]1[C@H](c2ccc(/C=C/c3ccccc3)cc2)[C@@H]2CN(Cc3ccncc3)CCCCN12 | u | 10 | -62 | 110* | 51 | u | 104*
O=C(CCN1CCCCC1)N[C@H]1CC[C@H](CCNS(=O)(=O)c2ccccc2)O[C@@H]1CO | -21 | x | -8 | x | x | x | x
CCNC(=O)[C@H]1[C@H](CO)[C@H]2Cn3c(cccc3=O)[C@@H]1N2CCC(F)(F)F | -23 | 2 | 19 | x | x | x | x
CNC[C@H]1Oc2cc(C#CCC3CCCC3)ccc2S(=O)(=O)N([C@@H](C)CO)C[C@@H]1C | u | 26 | -66 | -27 | -20 | -2 | -6
Cc1ccc(S(=O)(=O)Nc2ccc3c(c2)C(=O)N([C@H](C)CO)C[C@H](C)[C@H](CN(C)C(=O)NC2CCCCC2)OCCCC[C@H](C)O3)cc1 | 118* | -1 | -42 | 105* | 27 | -31 | 7
COCC(=O)Nc1ccc2c(c1)C(=O)N(C)C[C@@H](OC)[C@H](C)CN(Cc1cc(F)ccc1F)[C@H](C)CO2 | 26 | x | -7 | x | x | x | x
O=C(Nc1ccccc1)N1CCCCN2[C@H](C1)[C@H](c1ccc(-c3ccncc3)cc1)[C@@H]2CO | 63 | 1 | 25 | x | x | x | x
C[C@H](CO)N1C[C@H](C)[C@H](CN(C)C(=O)Nc2ccccc2)OCCCC[C@H](C)Oc2ccc(NC(=O)Nc3ccccc3)cc2C1=O | 67 | -5 | -12 | x | x | x | x
COc1ccc(S(=O)(=O)N(C)C[C@@H]2OCCCC[C@H](C)Oc3ccc(NS(=O)(=O)c4ccc(Cl)cc4)cc3C(=O)N([C@@H](C)CO)C[C@@H]2C)cc1 | x | -1 | -59 | x | x | x | x
